The supplement of paper PMC11732987, “Enantioselective OTUD7B fragment discovery through chemoproteomics screening and high-throughput optimisation” (Communications Chemistry, 2025)

Experiments:
Assay in all cases: log2 ratio of Biotin-Ahx-Ub-VS probe labelling (fragment/DMSO); higher = less target engagement (more negative = stronger competition), active = hit call of the paper (q ≤ 0.05, log2 ratio ≤ -1)
Conditions in all cases: compound concentration: 200 uM; treatment time: 3 h
USP19 = target: T1, USP19 (UniProt O94966)
T1 sequence (whole entry): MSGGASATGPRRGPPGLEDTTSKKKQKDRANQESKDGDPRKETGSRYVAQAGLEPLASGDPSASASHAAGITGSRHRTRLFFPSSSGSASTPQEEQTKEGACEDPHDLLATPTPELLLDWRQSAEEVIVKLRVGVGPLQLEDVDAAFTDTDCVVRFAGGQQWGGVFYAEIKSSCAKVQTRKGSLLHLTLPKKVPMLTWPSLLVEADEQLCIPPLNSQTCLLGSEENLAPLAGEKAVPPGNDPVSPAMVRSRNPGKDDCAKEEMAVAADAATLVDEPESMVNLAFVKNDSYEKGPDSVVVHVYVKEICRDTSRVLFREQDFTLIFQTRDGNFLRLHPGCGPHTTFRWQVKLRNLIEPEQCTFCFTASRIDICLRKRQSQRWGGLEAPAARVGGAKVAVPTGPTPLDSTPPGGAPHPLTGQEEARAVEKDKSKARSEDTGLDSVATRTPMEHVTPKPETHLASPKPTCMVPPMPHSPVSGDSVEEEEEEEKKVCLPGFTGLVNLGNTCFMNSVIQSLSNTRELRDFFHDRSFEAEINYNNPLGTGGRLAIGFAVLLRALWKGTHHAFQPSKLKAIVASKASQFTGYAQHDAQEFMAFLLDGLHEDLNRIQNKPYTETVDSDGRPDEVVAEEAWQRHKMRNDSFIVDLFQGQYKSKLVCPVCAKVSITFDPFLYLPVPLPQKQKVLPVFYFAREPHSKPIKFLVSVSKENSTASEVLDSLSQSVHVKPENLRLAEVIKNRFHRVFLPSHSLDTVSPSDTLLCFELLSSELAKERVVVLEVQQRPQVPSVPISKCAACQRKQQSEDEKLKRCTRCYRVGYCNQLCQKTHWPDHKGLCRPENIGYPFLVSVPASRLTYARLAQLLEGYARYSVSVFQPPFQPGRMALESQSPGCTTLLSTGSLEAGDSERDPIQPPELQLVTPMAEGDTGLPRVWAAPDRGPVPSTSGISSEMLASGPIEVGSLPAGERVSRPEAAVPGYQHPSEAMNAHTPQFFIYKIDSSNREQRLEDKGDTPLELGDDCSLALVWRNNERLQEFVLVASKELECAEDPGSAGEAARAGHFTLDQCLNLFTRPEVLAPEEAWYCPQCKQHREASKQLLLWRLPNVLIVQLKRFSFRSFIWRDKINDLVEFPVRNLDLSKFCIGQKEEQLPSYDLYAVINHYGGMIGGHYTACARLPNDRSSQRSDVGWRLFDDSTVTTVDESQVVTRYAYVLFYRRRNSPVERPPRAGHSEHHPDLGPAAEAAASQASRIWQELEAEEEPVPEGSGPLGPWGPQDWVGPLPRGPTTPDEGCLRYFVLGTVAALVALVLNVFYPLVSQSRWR
Procedure, shortened: (§1)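 Fragment (200 µM) or vehicle was incubated for 3 h with triplicate HEK293T lysate samples of 495 µg, which were then treated with Biotin-Ahx-Ub-VS at 0.5 µM final for 1 h. Labelled DUBs were enriched on NeutrAvidin, digested with LysC and trypsin, and analysed by diaPASEF LC-MS/MS. Values are average log2 fragment/vehicle ratios from an unpaired t-test on global-median-normalised Spectronaut label-free quantities, using proteins with ≥2 unique peptides.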

USP24 = USP24 (UniProt Q9UPU5)
Chain of USP24 (Q9UPU5 whole entry): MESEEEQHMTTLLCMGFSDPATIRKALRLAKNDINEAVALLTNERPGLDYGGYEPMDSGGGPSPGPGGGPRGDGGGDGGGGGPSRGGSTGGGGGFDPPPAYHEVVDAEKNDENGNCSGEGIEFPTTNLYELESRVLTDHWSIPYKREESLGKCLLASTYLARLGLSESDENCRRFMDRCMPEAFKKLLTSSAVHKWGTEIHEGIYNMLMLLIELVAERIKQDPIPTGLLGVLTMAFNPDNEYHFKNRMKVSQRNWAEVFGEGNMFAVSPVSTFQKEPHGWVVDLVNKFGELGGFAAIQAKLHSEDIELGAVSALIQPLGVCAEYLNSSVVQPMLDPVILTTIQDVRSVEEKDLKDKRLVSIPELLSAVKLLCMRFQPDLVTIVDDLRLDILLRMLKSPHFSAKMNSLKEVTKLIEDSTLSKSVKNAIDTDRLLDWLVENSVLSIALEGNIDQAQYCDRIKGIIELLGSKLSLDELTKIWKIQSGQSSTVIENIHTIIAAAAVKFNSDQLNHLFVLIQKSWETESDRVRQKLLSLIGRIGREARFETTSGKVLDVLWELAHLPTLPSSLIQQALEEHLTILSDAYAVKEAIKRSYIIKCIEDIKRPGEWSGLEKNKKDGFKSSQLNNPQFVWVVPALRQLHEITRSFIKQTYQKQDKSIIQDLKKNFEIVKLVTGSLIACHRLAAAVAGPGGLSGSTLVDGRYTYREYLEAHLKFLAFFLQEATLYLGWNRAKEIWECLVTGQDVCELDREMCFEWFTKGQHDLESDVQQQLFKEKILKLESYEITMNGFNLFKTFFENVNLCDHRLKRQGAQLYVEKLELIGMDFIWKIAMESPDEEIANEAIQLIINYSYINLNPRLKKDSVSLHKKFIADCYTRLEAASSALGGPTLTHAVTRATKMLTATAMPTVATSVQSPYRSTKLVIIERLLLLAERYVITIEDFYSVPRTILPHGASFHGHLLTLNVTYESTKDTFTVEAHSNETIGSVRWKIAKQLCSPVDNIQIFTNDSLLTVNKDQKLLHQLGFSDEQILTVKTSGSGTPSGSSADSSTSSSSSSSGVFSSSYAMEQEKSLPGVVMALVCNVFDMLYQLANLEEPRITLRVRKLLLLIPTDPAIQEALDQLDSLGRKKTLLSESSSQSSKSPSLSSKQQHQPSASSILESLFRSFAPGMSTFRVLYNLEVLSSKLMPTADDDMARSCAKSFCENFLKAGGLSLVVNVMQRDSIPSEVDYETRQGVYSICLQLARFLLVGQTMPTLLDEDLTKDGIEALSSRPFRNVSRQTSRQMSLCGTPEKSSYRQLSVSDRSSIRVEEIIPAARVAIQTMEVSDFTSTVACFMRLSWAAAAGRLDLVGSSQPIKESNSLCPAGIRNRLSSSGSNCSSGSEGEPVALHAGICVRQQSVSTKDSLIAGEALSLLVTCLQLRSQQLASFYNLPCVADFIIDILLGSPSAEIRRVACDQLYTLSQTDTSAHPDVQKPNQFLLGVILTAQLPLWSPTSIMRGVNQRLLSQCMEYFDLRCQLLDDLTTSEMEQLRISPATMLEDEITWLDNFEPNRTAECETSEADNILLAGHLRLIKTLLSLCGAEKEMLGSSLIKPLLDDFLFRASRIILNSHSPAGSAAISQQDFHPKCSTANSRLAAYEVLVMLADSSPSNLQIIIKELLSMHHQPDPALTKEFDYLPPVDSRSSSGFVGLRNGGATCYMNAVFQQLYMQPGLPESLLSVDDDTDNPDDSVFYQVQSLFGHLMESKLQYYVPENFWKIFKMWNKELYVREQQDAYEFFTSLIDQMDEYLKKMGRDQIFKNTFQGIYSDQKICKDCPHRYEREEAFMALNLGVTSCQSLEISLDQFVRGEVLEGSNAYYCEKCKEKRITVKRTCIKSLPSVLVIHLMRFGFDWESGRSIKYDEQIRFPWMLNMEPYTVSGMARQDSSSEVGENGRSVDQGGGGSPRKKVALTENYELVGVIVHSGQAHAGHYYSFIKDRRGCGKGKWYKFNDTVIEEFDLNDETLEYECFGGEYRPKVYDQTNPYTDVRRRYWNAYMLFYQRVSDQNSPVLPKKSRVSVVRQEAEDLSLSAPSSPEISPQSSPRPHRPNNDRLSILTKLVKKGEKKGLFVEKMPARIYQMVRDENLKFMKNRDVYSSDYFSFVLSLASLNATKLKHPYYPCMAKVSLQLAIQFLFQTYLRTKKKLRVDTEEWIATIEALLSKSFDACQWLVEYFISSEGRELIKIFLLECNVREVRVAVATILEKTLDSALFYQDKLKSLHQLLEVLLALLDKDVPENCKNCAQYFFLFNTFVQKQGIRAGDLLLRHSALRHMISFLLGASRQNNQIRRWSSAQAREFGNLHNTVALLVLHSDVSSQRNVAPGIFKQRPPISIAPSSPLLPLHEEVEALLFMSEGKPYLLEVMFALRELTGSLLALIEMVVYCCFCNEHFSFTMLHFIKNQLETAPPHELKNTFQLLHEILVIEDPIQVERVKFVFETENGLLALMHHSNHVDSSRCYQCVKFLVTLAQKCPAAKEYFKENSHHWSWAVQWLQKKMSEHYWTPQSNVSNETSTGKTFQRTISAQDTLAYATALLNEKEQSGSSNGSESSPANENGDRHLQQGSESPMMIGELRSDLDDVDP
Procedure, shortened: as §1

USP25 = target: T2, USP25 (UniProt Q9UHP3)
T2 sequence (whole entry): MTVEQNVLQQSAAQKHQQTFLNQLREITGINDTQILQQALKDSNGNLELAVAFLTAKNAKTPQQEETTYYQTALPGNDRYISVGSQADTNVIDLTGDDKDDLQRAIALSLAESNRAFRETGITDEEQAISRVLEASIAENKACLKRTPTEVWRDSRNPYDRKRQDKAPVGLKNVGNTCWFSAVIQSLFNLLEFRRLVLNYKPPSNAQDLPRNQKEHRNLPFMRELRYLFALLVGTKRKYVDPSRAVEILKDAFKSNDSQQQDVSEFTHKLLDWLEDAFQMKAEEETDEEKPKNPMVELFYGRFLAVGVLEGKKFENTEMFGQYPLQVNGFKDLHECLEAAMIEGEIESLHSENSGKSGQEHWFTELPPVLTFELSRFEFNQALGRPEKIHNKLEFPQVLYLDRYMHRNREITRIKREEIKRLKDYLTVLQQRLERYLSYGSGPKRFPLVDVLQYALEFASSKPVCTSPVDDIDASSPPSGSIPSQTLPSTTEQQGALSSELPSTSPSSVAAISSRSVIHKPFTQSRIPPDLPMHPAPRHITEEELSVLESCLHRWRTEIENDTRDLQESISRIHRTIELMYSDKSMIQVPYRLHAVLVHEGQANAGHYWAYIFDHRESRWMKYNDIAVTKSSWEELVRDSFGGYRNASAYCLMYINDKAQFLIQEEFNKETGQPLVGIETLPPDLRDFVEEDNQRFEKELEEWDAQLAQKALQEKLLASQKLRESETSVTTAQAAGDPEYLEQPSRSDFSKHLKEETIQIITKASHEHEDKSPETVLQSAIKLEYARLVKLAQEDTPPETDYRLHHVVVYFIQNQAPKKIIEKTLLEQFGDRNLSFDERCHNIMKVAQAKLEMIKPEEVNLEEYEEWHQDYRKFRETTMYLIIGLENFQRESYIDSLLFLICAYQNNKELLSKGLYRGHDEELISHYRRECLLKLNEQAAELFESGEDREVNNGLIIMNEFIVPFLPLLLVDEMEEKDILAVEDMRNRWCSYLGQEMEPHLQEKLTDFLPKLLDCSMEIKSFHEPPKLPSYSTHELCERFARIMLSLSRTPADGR
Procedure, shortened: as §1

USP28 = target: T3, USP28 (UniProt Q96RU2)
T3 sequence (whole entry): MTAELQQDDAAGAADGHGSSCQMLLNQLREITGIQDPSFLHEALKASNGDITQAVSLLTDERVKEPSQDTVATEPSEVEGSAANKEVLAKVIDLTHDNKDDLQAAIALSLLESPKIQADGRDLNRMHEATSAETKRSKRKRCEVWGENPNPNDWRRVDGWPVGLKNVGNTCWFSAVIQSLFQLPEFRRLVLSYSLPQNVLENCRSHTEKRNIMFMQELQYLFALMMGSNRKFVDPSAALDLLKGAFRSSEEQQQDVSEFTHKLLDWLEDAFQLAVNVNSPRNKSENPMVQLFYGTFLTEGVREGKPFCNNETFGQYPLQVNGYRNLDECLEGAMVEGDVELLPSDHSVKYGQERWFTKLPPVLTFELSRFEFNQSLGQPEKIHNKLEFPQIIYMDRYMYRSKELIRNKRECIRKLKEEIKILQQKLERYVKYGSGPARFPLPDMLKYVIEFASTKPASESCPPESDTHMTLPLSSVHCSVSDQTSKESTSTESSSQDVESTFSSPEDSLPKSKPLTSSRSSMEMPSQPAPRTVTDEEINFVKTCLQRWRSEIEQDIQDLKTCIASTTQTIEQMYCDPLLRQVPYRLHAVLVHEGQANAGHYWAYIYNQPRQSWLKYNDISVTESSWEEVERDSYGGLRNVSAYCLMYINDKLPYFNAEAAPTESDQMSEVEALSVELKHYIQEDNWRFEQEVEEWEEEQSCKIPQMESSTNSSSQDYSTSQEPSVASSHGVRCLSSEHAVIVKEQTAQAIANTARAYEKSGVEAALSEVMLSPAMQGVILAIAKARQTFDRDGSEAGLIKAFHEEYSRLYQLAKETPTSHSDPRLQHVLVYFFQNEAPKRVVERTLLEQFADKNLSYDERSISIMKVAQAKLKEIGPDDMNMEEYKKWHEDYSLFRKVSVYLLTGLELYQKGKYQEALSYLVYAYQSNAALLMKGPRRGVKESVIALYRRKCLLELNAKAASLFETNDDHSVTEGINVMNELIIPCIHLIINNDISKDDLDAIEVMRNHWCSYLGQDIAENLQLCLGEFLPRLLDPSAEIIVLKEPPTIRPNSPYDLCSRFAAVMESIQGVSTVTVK
Procedure, shortened: as §1

Measured: log2 ratio of Biotin-Ahx-Ub-VS probe labelling

Cc1ccc(N(C(=O)CCl)C2C=CS(=O)(=O)C2)cc1 (centres undefined)
inactive: USP19 0.0392 | USP24 -0.681 | USP25 0.0868 | USP28 -0.13
